In PubChem BioAssay (NCI):
Several values for one entry are separate records, joined by “and”; a condition that tells them apart may be missing. Equal values may be shown once. This is part of a sample that, as a whole, favours compounds with a hit. Of some 83,000 tested, about 20% had one in any assay.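 The endpoint reported here, percent growth, reads 100 for growth as untreated, 0 for no net growth and -100 for all cells dead.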 Activity calls are given as the source filed them. How the source made its calls: active means growth percent below 10; inactive means the rest.

Assays:
Experiment in all cases: NCI-60 one-dose screen, 48 h (100 = growth as untreated, 0 = no growth, -100 = all killed)
Conditions in all cases: 10 µM unless noted
HCT-15 colon = tested on: HCT-15 colon
HT29 colon = tested on: HT29 colon
SNB-75 CNS = tested on: SNB-75 CNS
SNB-19 CNS = tested on: SNB-19 CNS
U251 CNS = tested on: U251 CNS
PC-3 prostate = tested on: PC-3 prostate
SK-MEL-5 melanoma = tested on: SK-MEL-5 melanoma
UACC-62 melanoma = tested on: UACC-62 melanoma
LOX IMVI melanoma = tested on: LOX IMVI melanoma
SK-MEL-28 melanoma = tested on: SK-MEL-28 melanoma
SK-MEL-2 melanoma = tested on: SK-MEL-2 melanoma
EKVX NSCLC = tested on: EKVX NSCLC
SN12C renal = tested on: SN12C renal
UO-31 renal = tested on: UO-31 renal
TK-10 renal = tested on: TK-10 renal
ACHN renal = tested on: ACHN renal
A498 renal = tested on: A498 renal
CCRF-CEM leukemia = tested on: CCRF-CEM leukemia
MOLT-4 leukemia = tested on: MOLT-4 leukemia
CAKI-1 renal = tested on: CAKI-1 renal

| Compound | growth (HCT-15 colon) | growth (HT29 colon) | growth (SNB-75 CNS) | growth (SNB-19 CNS) | growth (U251 CNS) | growth (PC-3 prostate) | growth (SK-MEL-5 melanoma) | growth (UACC-62 melanoma) | growth (LOX IMVI melanoma) | growth (SK-MEL-28 melanoma) | growth (SK-MEL-2 melanoma) | growth (EKVX NSCLC) | growth (SN12C renal) | growth (UO-31 renal) | growth (TK-10 renal) | growth (ACHN renal) | growth (A498 renal) | growth (CCRF-CEM leukemia) | growth (MOLT-4 leukemia) | growth (CAKI-1 renal) |
| --- | --- | --- | --- | --- | --- | --- | --- | --- | --- | --- | --- | --- | --- | --- | --- | --- | --- | --- | --- | --- |
| CNC(=O)c1cccc(-c2ccc3c(N4CCOC[C@@H]4C)nc(N4CCOC[C@@H]4C)nc3n2)c1 | 9.22% (active) and 7.13% (active) | 18.3% (inactive) and 1.73% (active) | -32.8% (active) and -40.5% (active) | 10.2% (inactive) and 8.05% (active) | 9.22% (active) and 6.58% (active) | 6.6% (active) and 7.98% (active) | -38.2% (active) and -49.8% (active) | -24.9% (active) and -51.8% (active) | 3.01% (active) and -1.67% (active) | -15.7% (active) and -26.3% (active) | -8.99% (active) | -5% (active) and 2.98% (active) | 12.5% (inactive) and 5.62% (active) | -3.68% (active) and -24.2% (active) | -11.3% (active) and -31.2% (active) | 0.741% (active) and -1.46% (active) | -35.6% (active) and -37.8% (active) | 28% (inactive) and 20.3% (inactive) | 16.8% (inactive) and 8.62% (active) | – |
| O=C(/C=C/c1ccccn1)c1ccccc1O | 39.4% (inactive) and 62% (inactive) | 37.7% (inactive) and 29% (inactive) | 75% (inactive) | 77.3% (inactive) and 81.6% (inactive) | 38.3% (inactive) and 68.4% (inactive) | 82.8% (inactive) | 75.2% (inactive) and 88.1% (inactive) | 77.5% (inactive) and 81.6% (inactive) | 20.4% (inactive) and 21.7% (inactive) | 77.6% (inactive) and 92.6% (inactive) | 104% (inactive) and 100% (inactive) | 76% (inactive) and 88.1% (inactive) | 63.7% (inactive) and 88.1% (inactive) | – | 84.4% (inactive) and 55.3% (inactive) | 65.3% (inactive) and 74.2% (inactive) | 110% (inactive) | 13.3% (inactive) | 41.5% (inactive) | 34.8% (inactive) and 40% (inactive) |
| CC(C)Cc1ccc(C(C)C(=O)NCc2ccc(Cn3c(=O)sn(CCCI)c3=O)cc2)cc1 (configuration not stated) | 101% (inactive) and -54.2% (active) | 61.7% (inactive) and -58.7% (active) | 95.4% (inactive) and -73.6% (active) | 85.4% (inactive) and 37.4% (inactive) | 83.4% (inactive) and -70.5% (active) | 93.6% (inactive) and -70% (active) | 74.2% (inactive) and -96.6% (active) | 95.2% (inactive) and -83.2% (active) | 99.6% (inactive) and -96.6% (active) | 106% (inactive) and -72.2% (active) | 104% (inactive) and -40.1% (active) | 90.6% (inactive) and -64.7% (active) | 90.4% (inactive) and -76.9% (active) | – | 99.8% (inactive) and -90.7% (active) | 72% (inactive) and -100% (active) | 79.4% (inactive) and -2.41% (active) | 37% (inactive) and 2.58% (active) | 49% (inactive) and -3.72% (active) | 92.1% (inactive) and -82.9% (active) |
| CN1CCN(c2ccc3nc(-c4c(N)c5c(F)cccc5[nH]c4=O)[nH]c3c2)CC1 | 30.7% (inactive) and 18.7% (inactive) | 1.59% (active) and 10.3% (inactive) | 35.3% (inactive) and 28.4% (inactive) | 53.9% (inactive) and 61.5% (inactive) | 34.9% (inactive) and 33.5% (inactive) | 27.2% (inactive) and 38.4% (inactive) | 11.2% (inactive) and 36.3% (inactive) | 46.5% (inactive) and 41% (inactive) | -66.4% (active) and 16.4% (inactive) | -5.34% (active) | 45.5% (inactive) | -82.3% (active) and 54.7% (inactive) | 26.3% (inactive) and 27.6% (inactive) | 7.59% (active) and 16% (inactive) | 35.1% (inactive) and 45.8% (inactive) | – | 29% (inactive) and 14.6% (inactive) | 6.23% (active) and 10.7% (inactive) | -8.41% (active) and 1.37% (active) | 14% (inactive) and 20.4% (inactive) |
| CCOC(=O)c1c(C)oc(C)c(C(=O)OCC)c1=O | 106% (inactive) and 102% (inactive) | 105% (inactive) and 106% (inactive) | 96.5% (inactive) and 99.5% (inactive) | 102% (inactive) and 90.2% (inactive) | 111% (inactive) and 101% (inactive) | 94.1% (inactive) and 88.6% (inactive) | 111% (inactive) and 104% (inactive) | 111% (inactive) and 96.6% (inactive) | 103% (inactive) and 97.3% (inactive) | 109% (inactive) and 112% (inactive) | 111% (inactive) and 112% (inactive) | 128% (inactive) and 104% (inactive) | 113% (inactive) and 97.9% (inactive) | 96.6% (inactive) and 86.9% (inactive) | 98.1% (inactive) and 106% (inactive) | – | 113% (inactive) and 117% (inactive) | 96% (inactive) and 108% (inactive) | 150% (inactive) and 80.2% (inactive) | 103% (inactive) and 95.4% (inactive) |
| CNC(=O)c1cccnc1 | 103% (inactive) | 105% (inactive) | 92.5% (inactive) | 105% (inactive) | 92.3% (inactive) | 96.9% (inactive) | 107% (inactive) | 113% (inactive) | 92.9% (inactive) | 116% (inactive) | 118% (inactive) | 110% (inactive) | 111% (inactive) | 84.8% (inactive) | 103% (inactive) | – | 85.6% (inactive) | 87.9% (inactive) | 106% (inactive) | 92.1% (inactive) |
| CC1CCCC(=O)O1 (configuration not stated) | 94.8% (inactive) and 99.7% (inactive) | 106% (inactive) and 99.8% (inactive) | 83.3% (inactive) and 95.6% (inactive) | 111% (inactive) | 102% (inactive) and 104% (inactive) | 96.2% (inactive) and 95.1% (inactive) | 102% (inactive) and 108% (inactive) | 109% (inactive) and 101% (inactive) | 96.3% (inactive) and 97.2% (inactive) | 99.5% (inactive) and 113% (inactive) | 103% (inactive) and 107% (inactive) | 102% (inactive) | 111% (inactive) | 92.8% (inactive) and 76.7% (inactive) | 103% (inactive) and 108% (inactive) | – | 110% (inactive) and 97.8% (inactive) | 111% (inactive) | 99.5% (inactive) and 106% (inactive) | 95.7% (inactive) and 102% (inactive) |
| Cn1c(=O)n(-c2ccc(C(C)(C)C#N)cc2)c2c3cc(-c4cnc5ccccc5c4)ccc3ncc21 | 9.69% (active) and 14.5% (inactive) | 4.74% (active) and -10.5% (active) | -30.1% (active) and -24.4% (active) | 14.9% (inactive) and 14.7% (inactive) | 8.23% (active) and 8.1% (active) | 13.2% (inactive) and -18% (active) | -62.1% (active) and -89.1% (active) | -18.9% (active) and -20.3% (active) | 1.14% (active) and 2.87% (active) | -1.82% (active) and 1.77% (active) | -42.4% (active) | 7.47% (active) and 2.62% (active) | 15.6% (inactive) and 17.1% (inactive) | -14.7% (active) and -16.6% (active) | -27.5% (active) and -27.4% (active) | – | -46.3% (active) and -44.5% (active) | 10.1% (inactive) | -5.74% (active) and -20.5% (active) | 5.77% (active) and -2.85% (active) |
